Assay in all cases: NCI-60 one-dose screen, 48 h (100 = growth as untreated, 0 = no growth, -100 = all killed)
For one assay, the system named is SK-MEL-2 melanoma. The settings on record: 10 µM unless noted.
The next assay concerns EKVX NSCLC. The settings on record: 10 µM unless noted.
A further assay deals with SN12C renal. The settings on record: 10 µM unless noted.
For a further assay, the system named is UO-31 renal. The following applies: 10 µM unless noted.
The next assay concerns TK-10 renal. The settings on record: 10 µM unless noted.
In a further assay the test system is ACHN renal. The settings on record: 10 µM unless noted.
The next assay concerns CAKI-1 renal. The following applies: 10 µM.
The next assay deals with A498 renal. The settings on record: 10 µM unless noted.
Another assay deals with CCRF-CEM leukemia. The following applies: 10 µM unless noted.
A further assay deals with MOLT-4 leukemia. The following applies: 10 µM unless noted.
In a further assay the test system is OVCAR-8 ovarian. The settings on record: 10 µM unless noted.
The subject of the next assay is OVCAR-5 ovarian. The settings on record: 10 µM unless noted.
In a further assay the test system is OVCAR-4 ovarian. The following applies: 10 µM unless noted.
For another assay, the system named is SK-OV-3 ovarian. The settings on record: 10 µM unless noted.
A further assay relates to IGROV1 ovarian. The settings on record: 10 µM unless noted.
The next assay concerns HS 578T breast. The settings on record: 10 µM unless noted.
Another assay deals with NCI/ADR-RES ovarian. The settings on record: 10 µM unless noted.
Another assay deals with SR leukemia. The settings on record: 10 µM unless noted.
Another assay deals with RPMI-8226 leukemia. The settings on record: 10 µM unless noted.
A further assay relates to OVCAR-3 ovarian. The following applies: 10 µM unless noted.

Compounds without any hit were thinned out: in the full panel of roughly 83,000, 20% have a hit.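 Plates (96-well) were seeded with cells, treated with compound at one concentration, and incubated for 48 hours before percent growth was determined.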 Unmarked numbers belong to inactive results. The source made the active and inactive calls. The calls were made as follows: active = growth percent below 10; inactive = the rest.

As for `O=C1c2c(c3c4cc(O)ccc4oc3c3[nH]c4ccccc4c23)C(=O)N1O`, the growth in the assay with SK-MEL-2 melanoma is -71.6% (active); with EKVX NSCLC, 66.6%; with SN12C renal, 17.1%; with UO-31 renal, -40.1% (active); in the assay on TK-10 renal it was 31.1%; in the assay with ACHN renal, -5.43% (active). Also, the growth in the assay with CAKI-1 renal is -16.5% (active); in the assay with A498 renal, -9.95% (active); with CCRF-CEM leukemia it was 1.62% (active); in the assay on MOLT-4 leukemia, 4.76% (active); in the assay on OVCAR-8 ovarian, 12.1%; in the assay on OVCAR-5 ovarian, 72.5%. The growth is 22% in the assay on OVCAR-4 ovarian; -17% (active) in the assay with SK-OV-3 ovarian; 0.286% (active) in the assay with IGROV1 ovarian; -8.67% (active) in the assay on HS 578T breast; 40.7% in the assay on NCI/ADR-RES ovarian.
Consider `CCCCCCNC(=O)Oc1ccc(/C(=C(\C)c2ccc(Cl)cc2)c2ccc(OCCN(C)C)cc2)cc1`, for which the growth is 98% with SK-MEL-2 melanoma; 60.5% in the assay on EKVX NSCLC; 69.9% in the assay on SN12C renal; 43.6% with UO-31 renal; 88.9% in the assay on TK-10 renal; 71.5% in the assay on ACHN renal. Also, the growth in the assay on CAKI-1 renal was 70.4%; with CCRF-CEM leukemia, 36%; in the assay with MOLT-4 leukemia, 13.4%; with SR leukemia it was 2% (active); in the assay on RPMI-8226 leukemia, -11.6% (active); in the assay on OVCAR-8 ovarian, 84.8%. The growth in the assay with OVCAR-5 ovarian was 78.1%; in the assay on OVCAR-4 ovarian, 74.5%; in the assay with SK-OV-3 ovarian, 94.4%; in the assay on IGROV1 ovarian, 44.7%; in the assay on OVCAR-3 ovarian, 66.4%; with HS 578T breast, 80.6%. Further, in the assay on NCI/ADR-RES ovarian, the growth is 62.9%.
Regarding `COc1ccccc1/C=C/C(=O)c1nnn(-c2ccc(C(=O)O)cc2)c1C`, the growth is 98.6% in the assay with SK-MEL-2 melanoma; 87.2% in the assay on EKVX NSCLC; 84.1% with SN12C renal; 87.6% in the assay with UO-31 renal; 117% with TK-10 renal; 94% in the assay on ACHN renal. Also, the growth in the assay with CAKI-1 renal is 96%; in the assay on CCRF-CEM leukemia, 63.9%; in the assay on MOLT-4 leukemia, 94.4%; with SR leukemia, 67%; with RPMI-8226 leukemia, 90.4%; in the assay on OVCAR-8 ovarian it was 91.6%. In addition, the growth with OVCAR-5 ovarian is 113%; with OVCAR-4 ovarian it was 101%; in the assay on SK-OV-3 ovarian it was 106%; with IGROV1 ovarian, 90.4%; in the assay on OVCAR-3 ovarian it was 89.2%; in the assay with HS 578T breast, 106%. Also, the growth with NCI/ADR-RES ovarian is 93.5%.
Regarding `COc1ccc(Cn2cc3c(c2-c2cc(OC)c(OC)c(OC)c2)CCCc2cnoc2-3)cc1N`, the growth was 55.4% in the assay on SK-MEL-2 melanoma; 46.6% with EKVX NSCLC; 40.5% in the assay with SN12C renal; 38.2% with UO-31 renal; 78.9% with TK-10 renal; 40.1% with ACHN renal. Also, the growth was 31.5% in the assay with CAKI-1 renal; 15.5% with CCRF-CEM leukemia; 17.4% in the assay with MOLT-4 leukemia; 18% in the assay on SR leukemia; 19.9% with RPMI-8226 leukemia; 47.3% in the assay on OVCAR-8 ovarian. The growth in the assay with OVCAR-5 ovarian was 38.2%; in the assay with OVCAR-4 ovarian it was 80.9%; in the assay on SK-OV-3 ovarian, 65.6%; in the assay on IGROV1 ovarian, 35.2%; with OVCAR-3 ovarian it was 7.33% (active); in the assay on HS 578T breast it was 13%. In addition, the growth with NCI/ADR-RES ovarian is 15.5%.
As for `O=C(COc1cccc2cccnc12)Nc1ccc(C(=O)/C=C/c2ccc(Cl)cc2)cc1`, the growth was 96.2% in the assay with SK-MEL-2 melanoma; 80.9% in the assay with EKVX NSCLC; 86% in the assay on SN12C renal; 67.7% with UO-31 renal; 104% in the assay on TK-10 renal; 94% with ACHN renal. In addition, the growth in the assay on CAKI-1 renal was 76.2%; in the assay on CCRF-CEM leukemia, 83.3%; in the assay on MOLT-4 leukemia, 67.7%; in the assay with SR leukemia it was 61.1%; in the assay on RPMI-8226 leukemia, 7.02% (active); in the assay with OVCAR-8 ovarian, 94.4%. Besides, the growth in the assay with OVCAR-5 ovarian is 105%; in the assay on OVCAR-4 ovarian, 92%; in the assay on SK-OV-3 ovarian, 105%; in the assay with IGROV1 ovarian, 88.8%; with OVCAR-3 ovarian, 100%; in the assay with HS 578T breast it was 98.8%. For the same molecule, in the assay on NCI/ADR-RES ovarian, the growth was 79.2%.
`COc1ccc(-c2cc(-c3cccc4ccccc34)n3c(n2)nc2ccccc23)cc1OC`: the growth is 98.2% in the assay with SK-MEL-2 melanoma; 69.2% in the assay with EKVX NSCLC; 10.9% in the assay with SN12C renal; 29.4% with UO-31 renal; 53.1% in the assay with TK-10 renal; 8.14% (active) with ACHN renal. Also, the growth is 17.3% with CAKI-1 renal; 38% in the assay on A498 renal; 3.68% (active) in the assay with CCRF-CEM leukemia; 7.55% (active) in the assay on MOLT-4 leukemia; -18.4% (active) with RPMI-8226 leukemia; 34.3% in the assay on OVCAR-8 ovarian. Further, the growth with OVCAR-5 ovarian is 52.2%; in the assay with OVCAR-4 ovarian it was 71.9%; in the assay on SK-OV-3 ovarian, 35.3%; with IGROV1 ovarian, 52.3%; in the assay on HS 578T breast it was 46.3%; in the assay with NCI/ADR-RES ovarian, 47.4%.
As to `CCOC(=O)c1c(NCC(=O)Nc2cccc([N+](=O)[O-])c2)sc2c1CCCC2`, the growth in the assay on SK-MEL-2 melanoma was -43.2% (active); with EKVX NSCLC, -22.7% (active); in the assay with SN12C renal, -28.9% (active); in the assay on UO-31 renal it was -17.7% (active); with TK-10 renal it was -33.2% (active); in the assay with ACHN renal, -60.9% (active). In addition, the growth with CAKI-1 renal is -20.2% (active); in the assay on CCRF-CEM leukemia, 8.8% (active); in the assay on MOLT-4 leukemia, 5.22% (active); with SR leukemia, 11.7%; in the assay with RPMI-8226 leukemia it was -10.7% (active); in the assay with OVCAR-8 ovarian it was -18.2% (active). Moreover, the growth was -45.6% (active) in the assay with OVCAR-5 ovarian; -45.2% (active) in the assay on OVCAR-4 ovarian; -67.3% (active) with SK-OV-3 ovarian; -19.6% (active) in the assay with IGROV1 ovarian; -39.7% (active) in the assay with OVCAR-3 ovarian; -14.8% (active) in the assay on HS 578T breast. Further, the growth with NCI/ADR-RES ovarian is -36.7% (active).
In the case of `CCCCCCNC(=O)Oc1ccc(/C(=C(\C)c2ccc(OC)cc2)c2ccc(OCCN(C)C)cc2)cc1`, the growth with SK-MEL-2 melanoma is 99.8%; in the assay on EKVX NSCLC, 75%; in the assay on SN12C renal, 78.8%; in the assay on UO-31 renal, 52.1%; with TK-10 renal it was 107%; with ACHN renal, 88.3%. Besides, the growth was 82.9% with CAKI-1 renal; 67.3% with CCRF-CEM leukemia; 44.5% with MOLT-4 leukemia; 13.1% with SR leukemia; 19.4% in the assay on RPMI-8226 leukemia; 86.4% with OVCAR-8 ovarian. Moreover, the growth is 86.8% in the assay on OVCAR-5 ovarian; 90.9% in the assay on OVCAR-4 ovarian; 103% in the assay on SK-OV-3 ovarian; 68.4% in the assay with IGROV1 ovarian; 91.3% with OVCAR-3 ovarian; 83.2% with HS 578T breast. The growth with NCI/ADR-RES ovarian is 74.8%.

Source of the values: PubChem BioAssay (NCI).
